Laboratory results taken from PubChem BioAssay (NCI).
Compounds without any hit were thinned out: in the full panel of roughly 83,000, 20% have a hit.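 Single-dose data. Exposure time 48 hours. Values below 10 considered active.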 The source made the active and inactive calls.

Key:
Test in all cases: NCI-60 one-dose screen, 48 h (100 = growth as untreated, 0 = no growth, -100 = all killed)
Conditions in all cases: 10 µM unless noted
SR leukemia = system: SR leukemia
RPMI-8226 leukemia = system: RPMI-8226 leukemia
OVCAR-8 ovarian = system: OVCAR-8 ovarian
OVCAR-5 ovarian = system: OVCAR-5 ovarian
OVCAR-4 ovarian = system: OVCAR-4 ovarian
SK-OV-3 ovarian = system: SK-OV-3 ovarian
IGROV1 ovarian = system: IGROV1 ovarian
OVCAR-3 ovarian = system: OVCAR-3 ovarian
HS 578T breast = system: HS 578T breast
NCI/ADR-RES ovarian = system: NCI/ADR-RES ovarian

Measured: growth

Cc1cc2nc(C(Cl)Cl)nc(-c3ccc(S(=O)(=O)N(C)C)cc3)n2n1
inactive: SR leukemia 11.8% | RPMI-8226 leukemia 55.3% | OVCAR-8 ovarian 33.9% | OVCAR-5 ovarian 67.3% | OVCAR-4 ovarian 57.2% | SK-OV-3 ovarian 50.5% | IGROV1 ovarian 23.1% | OVCAR-3 ovarian 78.4% | HS 578T breast 72.7% | NCI/ADR-RES ovarian 26.3%

Cc1ccc2c(n1)C(=O)C(Cl)=C(Nc1ccc(C(=O)OC(C)(C)C)cc1)C2=O
active: SR leukemia -11.5% [9.25 µM] | RPMI-8226 leukemia -0.459% [9.25 µM] | OVCAR-3 ovarian 1.44% [9.25 µM]
inactive: OVCAR-8 ovarian 80.3% [9.25 µM] | OVCAR-5 ovarian 127% [9.25 µM] | OVCAR-4 ovarian 42.7% [9.25 µM] | SK-OV-3 ovarian 101% [9.25 µM] | IGROV1 ovarian 84.8% [9.25 µM] | HS 578T breast 101% [9.25 µM]

O=C(CSc1nnc(-c2ccc(Cl)cc2)n1-c1ccccc1)Nc1ccccc1Cl
inactive: SR leukemia 20.5% | RPMI-8226 leukemia 35.4% | OVCAR-8 ovarian 67.2% | OVCAR-5 ovarian 81.3% | SK-OV-3 ovarian 125% | IGROV1 ovarian 52.3% | OVCAR-3 ovarian 91.6% | HS 578T breast 58.8% | NCI/ADR-RES ovarian 54.8%
active: OVCAR-4 ovarian 8.39%

CC(=O)Nc1ccccc1-c1nc2ccccc2s1
inactive: SR leukemia 110% | RPMI-8226 leukemia 113% | OVCAR-8 ovarian 103% | OVCAR-5 ovarian 102% | OVCAR-4 ovarian 97.4% | SK-OV-3 ovarian 108% | IGROV1 ovarian 101% | OVCAR-3 ovarian 112% | HS 578T breast 106% | NCI/ADR-RES ovarian 98.5%

COC(=O)c1cccc(NC2=C(Cl)C(=O)C(C)=C(C)C2=O)c1
active: OVCAR-4 ovarian -36.7%
inactive: SR leukemia 30% | RPMI-8226 leukemia 58.3% | OVCAR-8 ovarian 99.4% | OVCAR-5 ovarian 101% | SK-OV-3 ovarian 106% | IGROV1 ovarian 56.2% | OVCAR-3 ovarian 94.2% | HS 578T breast 88.1% | NCI/ADR-RES ovarian 98.2%

CCCCCCN1C=C/C(=C\C(=O)n2ccc3ccccc32)c2ccccc21
inactive: SR leukemia 54.3% | RPMI-8226 leukemia 12.7% | OVCAR-8 ovarian 73.8% | OVCAR-5 ovarian 90.9% | OVCAR-4 ovarian 33.3% | SK-OV-3 ovarian 59.9% | IGROV1 ovarian 42.9% | OVCAR-3 ovarian 58.4% | HS 578T breast 84.9% | NCI/ADR-RES ovarian 84.7%

COc1cccc2c1[C@H](OC)[C@]13O[C@@]1(C2=O)[C@H](O)[C@H](C)[C@@](O)(C(=O)[C@@H]1O[C@H]1C)[C@@H]3O
active: SR leukemia -30% | RPMI-8226 leukemia -27.5% | OVCAR-8 ovarian -13.2% | OVCAR-5 ovarian 6.04% | OVCAR-4 ovarian -13.3% | SK-OV-3 ovarian -10.4% | IGROV1 ovarian 7.69% | OVCAR-3 ovarian -34.6% | HS 578T breast -30%

C#CCn1cc(/C=N/Nc2nc(-c3ccc(Br)cc3)cs2)c2ccccc21
inactive: SR leukemia 119% | RPMI-8226 leukemia 110% | OVCAR-8 ovarian 101% | OVCAR-5 ovarian 97.4% | OVCAR-4 ovarian 107% | SK-OV-3 ovarian 91.1% | IGROV1 ovarian 74.9% | OVCAR-3 ovarian 108% | HS 578T breast 101% | NCI/ADR-RES ovarian 101%

Cc1ccc(-c2csc(N/N=C/c3cccs3)n2)cc1
inactive: SR leukemia 56.1% | RPMI-8226 leukemia 86.5% | OVCAR-8 ovarian 93.6% | OVCAR-5 ovarian 122% | OVCAR-4 ovarian 59.6% | SK-OV-3 ovarian 101% | IGROV1 ovarian 86.3% | OVCAR-3 ovarian 104% | HS 578T breast 105% | NCI/ADR-RES ovarian 92.7%

C[C@]12CC[C@H]3[C@@H](CC=C4C[C@@H](O)CC[C@@]43C)[C@@H]1CC[C@@H]2[C@](C)(O)CCc1cccnc1
inactive: SR leukemia 32.3% | RPMI-8226 leukemia 33.1% | OVCAR-8 ovarian 62% | OVCAR-5 ovarian 113% | OVCAR-4 ovarian 21.9% | SK-OV-3 ovarian 82.8% | IGROV1 ovarian 81.3% | OVCAR-3 ovarian 65.7% | HS 578T breast 56% | NCI/ADR-RES ovarian 65.9%

O=C(CCCCCCNC(=O)C(O)(O)C(F)(F)F)Nc1ccc(Cl)cc1
active: OVCAR-5 ovarian 9.85% | SK-OV-3 ovarian -6.99%
inactive: SR leukemia 12.1% | RPMI-8226 leukemia 20.1% | OVCAR-8 ovarian 11.9% | OVCAR-4 ovarian 47.4% | IGROV1 ovarian 27.8% | OVCAR-3 ovarian 24.9% | HS 578T breast 33.2%

CC(Nc1c(C#N)cnc2ccc(-c3cncc(-c4n[nH]c(=O)o4)c3)cc12)c1ccccc1 (stereo not drawn)
active: SR leukemia 6.62% | OVCAR-4 ovarian -5.14% | SK-OV-3 ovarian 3.52% | IGROV1 ovarian -20% | OVCAR-3 ovarian 3.98% | HS 578T breast -22.2%
inactive: RPMI-8226 leukemia 10.5% | OVCAR-8 ovarian 18.1% | OVCAR-5 ovarian 26% | NCI/ADR-RES ovarian 67.7%

CCOC(=O)c1ccccc1NC1=C(Cl)C(=O)c2nc(C)ccc2C1=O
inactive: SR leukemia 102% | RPMI-8226 leukemia 99.3% | OVCAR-8 ovarian 100% | OVCAR-5 ovarian 101% | OVCAR-4 ovarian 83.6% | SK-OV-3 ovarian 108% | IGROV1 ovarian 91.4% | OVCAR-3 ovarian 90.6% | HS 578T breast 99%

CCCC[n+]1ccc(SCC(=O)n2ccc3ccccc32)c2ccccc21
inactive: SR leukemia 56.3% | RPMI-8226 leukemia 59.5% | OVCAR-8 ovarian 92.7% | OVCAR-5 ovarian 103% | OVCAR-4 ovarian 72.1% | SK-OV-3 ovarian 88.9% | IGROV1 ovarian 83.3% | OVCAR-3 ovarian 91.8% | HS 578T breast 99.6% | NCI/ADR-RES ovarian 110%

Cc1csc(/N=C(N)/N=C(\N)c2cccc(Br)c2)n1
inactive: SR leukemia 66.9% | RPMI-8226 leukemia 102% | OVCAR-8 ovarian 96.5% | OVCAR-5 ovarian 102% | OVCAR-4 ovarian 95.5% | SK-OV-3 ovarian 91.5% | IGROV1 ovarian 81.4% | OVCAR-3 ovarian 107% | HS 578T breast 95.1% | NCI/ADR-RES ovarian 72.7%

Cn1cc(-c2cc3ncnc(Nc4ccc(NC(=O)Nc5cc(C(C)(C)C)on5)cc4)c3s2)cn1
inactive: SR leukemia 22.3% | OVCAR-8 ovarian 44.2% | OVCAR-5 ovarian 30.4% | OVCAR-4 ovarian 41% | SK-OV-3 ovarian 20.4% | IGROV1 ovarian 19.8% | OVCAR-3 ovarian 54.9% | HS 578T breast 14.9%
active: RPMI-8226 leukemia 5.73%

O=C(CSc1nc2ccccc2c(=O)n1CCc1ccccc1)Nc1ccc(S(=O)(=O)Nc2ccc(Cl)nn2)cc1
inactive: SR leukemia 95.9% | RPMI-8226 leukemia 102% | OVCAR-8 ovarian 92% | OVCAR-5 ovarian 95.8% | OVCAR-4 ovarian 93.1% | SK-OV-3 ovarian 94.1% | IGROV1 ovarian 95.6% | OVCAR-3 ovarian 98.8% | HS 578T breast 97.1% | NCI/ADR-RES ovarian 91.7%

C#CCN(C)CCCOc1ccc(NCc2ccc(C(=O)NO)cc2)cc1Cl
active: RPMI-8226 leukemia 9.94% | SK-OV-3 ovarian -4.09% | NCI/ADR-RES ovarian 7.57%
inactive: SR leukemia 15.7% | OVCAR-8 ovarian 14.7% | OVCAR-5 ovarian 23.4% | OVCAR-4 ovarian 31.3% | IGROV1 ovarian 15.6% | OVCAR-3 ovarian 24.3% | HS 578T breast 25%

N/C(=N\C(N)=N\c1nc2ccccc2s1)c1ccc(Cl)cc1
active: SR leukemia -8.26%
inactive: RPMI-8226 leukemia 57% | OVCAR-8 ovarian 79.5% | OVCAR-5 ovarian 94.5% | OVCAR-4 ovarian 101% | SK-OV-3 ovarian 110% | IGROV1 ovarian 92% | OVCAR-3 ovarian 98.4% | HS 578T breast 105% | NCI/ADR-RES ovarian 80.3%

COc1ccc2[nH]cc(-c3nc(N)nnc3-c3cn(C)c4ccc(Br)cc34)c2c1
active: SR leukemia 9.35% | RPMI-8226 leukemia 6.31% | OVCAR-3 ovarian -8.84%
inactive: OVCAR-8 ovarian 42.8% | OVCAR-5 ovarian 56.5% | OVCAR-4 ovarian 63.6% | SK-OV-3 ovarian 44% | IGROV1 ovarian 38.9% | HS 578T breast 16.9% | NCI/ADR-RES ovarian 64.3%

NC1C2CCC1CN(c1cnc(C(=O)Nc3cc(F)cc4cccnc34)cn1)C2 (stereo not drawn)
inactive: RPMI-8226 leukemia 57% | OVCAR-8 ovarian 86% | OVCAR-5 ovarian 66.7% | OVCAR-4 ovarian 18.5% | SK-OV-3 ovarian 97.1% | IGROV1 ovarian 16.3% | OVCAR-3 ovarian 46.3% | HS 578T breast 68.8%
active: SR leukemia 5.29%

COc1ccc(C(=O)c2c(N)c(C#N)cn2-c2ccc(Cl)cc2Cl)cc1
inactive: SR leukemia 92.1% | RPMI-8226 leukemia 101% | OVCAR-8 ovarian 94.6% | OVCAR-5 ovarian 93.9% | OVCAR-4 ovarian 103% | SK-OV-3 ovarian 117% | IGROV1 ovarian 101% | OVCAR-3 ovarian 106% | HS 578T breast 90.9% | NCI/ADR-RES ovarian 86.7%

Cc1ccc(C(=O)Nc2ccc(CNCCN3CCNCC3)c(C(F)(F)F)c2)cc1C#Cc1cnc2cccnn12
active: SR leukemia -39.4% | RPMI-8226 leukemia -23.3% | OVCAR-8 ovarian 2.74% | OVCAR-4 ovarian -23% | OVCAR-3 ovarian -20.5%
inactive: OVCAR-5 ovarian 51.8% | SK-OV-3 ovarian 114% | IGROV1 ovarian 11.8% | HS 578T breast 36.6%

Cc1cc(NS(=O)(=O)c2ccc(NC(=O)CSc3nc4ccccc4c(=O)n3-c3ccccc3)cc2)no1
inactive: SR leukemia 97.9% | RPMI-8226 leukemia 110% | OVCAR-8 ovarian 102% | OVCAR-5 ovarian 92.7% | OVCAR-4 ovarian 102% | SK-OV-3 ovarian 106% | IGROV1 ovarian 97.6% | OVCAR-3 ovarian 109% | HS 578T breast 93.3% | NCI/ADR-RES ovarian 102%

CN1CCN(c2ccc(Nc3nc(NCCNC(=O)c4ccccc4)c4sccc4n3)cc2)CC1
active: SR leukemia 5.68%
inactive: RPMI-8226 leukemia 33.4% | OVCAR-8 ovarian 62.4% | OVCAR-5 ovarian 84.1% | OVCAR-4 ovarian 55.4% | SK-OV-3 ovarian 123% | IGROV1 ovarian 87.9% | OVCAR-3 ovarian 76.9% | HS 578T breast 81% | NCI/ADR-RES ovarian 91.7%

O=C(CSc1nc2ccccc2c(=O)n1-c1ccccc1)Nc1ccc(S(=O)(=O)Nc2nccs2)cc1
inactive: SR leukemia 65% | RPMI-8226 leukemia 36.8% | OVCAR-8 ovarian 89.7% | OVCAR-5 ovarian 56.9% | OVCAR-4 ovarian 77.5% | SK-OV-3 ovarian 103% | IGROV1 ovarian 83% | OVCAR-3 ovarian 38.9% | HS 578T breast 60.3% | NCI/ADR-RES ovarian 98.3%

Cc1nc(/N=C(N)/N=C(\N)c2cccc(Br)c2)sc1C
inactive: SR leukemia 35.6% | RPMI-8226 leukemia 55.1% | OVCAR-8 ovarian 58.2% | OVCAR-5 ovarian 71.1% | OVCAR-4 ovarian 87.3% | SK-OV-3 ovarian 67.8% | IGROV1 ovarian 52.3% | OVCAR-3 ovarian 47.2% | HS 578T breast 73.1% | NCI/ADR-RES ovarian 36.1%
